Test results as given in PubChem BioAssay AID686979 (National Center for Advancing Translational Sciences (NCATS), 2013).
Values joined by “and” are separate entries in the source; they are usually repeats but may differ in a detail not shown here. Equal values may be shown once. In all, about 420,000 compounds went through this assay and about 50,000 (12%) were called active. Another 26% or so got no clear call; they are omitted. This is one part of a sample in which actives are shown more often than they occur. Calls follow the shape of the dose curve; as a rule, active = well fitted inhibition curve with a large enough effect; inconclusive = small, poorly fitted or top-dose-only effect; inactive = flat fitted curve, though single readings scatter. Some structures have more than one record in an assay (separate samples or runs), and their calls can disagree.

Test: qHTS for Inhibitors of human tyrosyl-DNA phosphodiesterase 1 (TDP1): qHTS in cells in presence of CPT; also: nearly all actives have a fitted effect of over 55% in size
Details: chicken DT40 Tdp1-/-;hTDP1 cells + 20 nM CPT, ATP luminescence, 48 h; series mostly up to 46.2 µM; activity change, negative = growth inhibition: at the top concentration
How it was run: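 Cell growth measured by CellTiter-Glo luminescence after a minimum 48 h, 37 C compound exposure with 20 nM CPT in Tdp1-knockout DT40 cells stably expressing hTDP1, seeded 400/well; qHTS titration format.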
% is scaled to controls: 0 for no effect and ±100 for the full control effect; potency is read from the fitted curve at half-maximal effect.

Row | Structure (SMILES) | activity change, negative = growth inhibition | Potency
1 | COc1ccc(-c2onc(C)c2C)cc1S(=O)(=O)NCC1CCN(Cc2cccc(F)c2)CC1 | – | 20.6 µM (active)
2 | O=C(COC(=O)c1ccc(F)cc1)NCC1COc2ccccc2O1 (centres undefined) | -12.5% (inactive) | –
3 | CSc1n[nH]c(-c2ccco2)n1 | 2.51% (inactive) | –
4 | COc1ccc(Cl)cc1NC(=O)CCC(=O)c1ccc(C)cc1 | -25.1% (inactive) | –
5 | Cc1ccc(S(=O)(=O)c2c[nH]c3ccc(C)cc3c2=O)cc1 | -15.1% (inactive) | –
6 | Cc1nc(N)sc1-c1ccccc1 | -0.668% (inactive) | –
7 | CC(C)(C(=O)N1CCC1(C)C(=O)NS(=O)(=O)c1ccc(Br)cc1)c1ccccc1 (centres undefined) | -32.2% (inactive) | –
8 | C/C(=N\OCC(=O)Nc1ccc(Br)cc1)c1cccs1 | -4.26% (inactive) | –
9 | COc1ccc(OC)c(-c2csc(-c3cccs3)n2)c1 | -17.7% (inactive) | –
10 | Cc1cc(NC(=O)COc2ccccc2C#N)no1 | -26.9% (inactive) | –
11 | COc1cccc(CNC(=O)c2ccc3c(Cl)c4c(nc3c2)CCCC4)c1 | -25.3% (inactive) | –
12 | CCOC(=O)c1c(NC(=O)COc2cc(C)ccc2C(C)C)sc(C)c1C | -14.5% (inactive) | –
13 | COc1ccc(OCCCC(=O)Oc2ccc(OC)cc2)cc1 | -9.99% (inactive) | –
14 | COC(=O)C[C@@H]1C=C[C@@H](NC(=O)c2ccc3c(c2)OCO3)[C@@H](CO)O1 | -1.27% (inactive) | –
15 | O=C(NCCCn1ccnc1)Nc1ccc(Cl)cc1Cl | -17.8% (inactive) | –
16 | CC(C)Sc1nc(N)nc2c1ncn2C1OC(CO)C(O)C1O (centres undefined) | – | inactive
17 | CCCOc1ccc(F)cc1-c1cc(C(=O)Nc2ccc(F)c(Cl)c2)[nH]n1 | – | 14.6 µM (active)
18 | COc1ccc(OCCn2ccnc2C)cc1 | 4.61% (inactive) | –
19 | Cc1ccc(-c2nc3ccccc3[nH]c2=O)cc1 | 1.57% (inactive) | –
20 | COc1cccc2c1cc1c(=O)n(CC(=O)N3CCN(c4cccc(Cl)c4)CC3)nc(C)n12 | -12.6% (inactive) | –
21 | CN(CC1CCCO1)S(=O)(=O)c1ccc(C(=O)Nc2ccc([N+](=O)[O-])cc2)cc1 (centres undefined) | – | 23.1 µM (active)
22 | CN(Cc1ccccc1)C(=O)c1ccc(NC2=NC3CS(=O)(=O)CC3S2)cc1 (centres undefined) | 2.81% (inactive) | –
23 | Cc1ccc(NC(=O)CSCC(=O)Nc2sccc2C#N)cc1 | 2.86% (inactive) | –
24 | Cc1cc(Cl)nc(NC(=O)Nc2cccc(Cl)c2)n1 | -5.03% (inactive) | –
25 | O=C(COC(=O)c1ccccc1)Nc1ccccc1Sc1ccccc1 | -2.56% (inactive) | –
26 | CCOCCCNC(=O)C(NC(=O)Cc1c[nH]c2ccccc12)c1ccc(OC)cc1 (centres undefined) | 2.87% (inactive) | –

Row | Structure (SMILES) | activity change, negative = growth inhibition | Potency
27 | COC(=O)c1ccc(CN2C(=O)NC(c3ccccc3)(c3ccccc3)C2=O)o1 | -4.55% (inactive) | –
28 | Cc1ccc(C(=O)Nc2cccc(-c3nc(CNC(=O)c4ccccc4-n4cccn4)c(C)o3)c2)s1 | -16.4% [at 9.04 µM] (inactive) | –
29 | COc1ccc(CNC(=O)c2ccc3c(c2)nc2n3CCOC2)c(OC)c1 | 1.11% (inactive) | –
30 | O=C(C[C@H]1C[C@@H]2c3cc(NC(=O)C4CCC4)ccc3O[C@@H]2[C@H](CO)O1)NC1CCCCC1 | 28.7% (inactive) | –
31 | Cc1ccc(S(=O)(=O)N2CCC(=O)N([C@H](COCc3ccccc3)C(C)C)CC2)cc1 | -24.5% (inactive) | –
32 | CC1CCCCN1S(=O)(=O)c1ccc(S(=O)(=O)N(CC(=O)Nc2ccccc2)Cc2cccs2)cc1 (centres undefined) | – | 25.9 µM (active)
33 | CS(=O)(=O)Nc1cccc(C2=NN(C(=O)c3cccc(F)c3)C(c3cccs3)C2)c1 (centres undefined) | – | 23.1 µM (active)
34 | COc1ccc(CCNS(=O)(=O)c2cc3c(cc2C)NC(=O)CO3)cc1OC | 1.71% (inactive) | –
35 | COC(=O)c1ccc2nc(-c3ccc(Cl)cc3)c(Cc3cccc(F)c3)n2c1 | – | 20.6 µM (active)
36 | Cc1cc(C(=O)NCCc2ccc(Cl)cc2)c(C)o1 | -13.7% (inactive) | –
37 | C=CCC[C@@H](Cc1ccc(F)cc1)C(=O)OC[C@@H](C)NC(=O)[C@H](CC=C)CC(=O)N(CCO)Cc1ccccc1 | – | 13 µM (active)
38 | Cc1nn(CCCC(=O)NCc2ccccc2Cl)c(=O)c2nccn12 | 0.154% (inactive) | –
39 | Cc1cc(F)ccc1NS(=O)(=O)c1ccc(-n2cccn2)cc1 | – | 14.6 µM (active)
40 | O=c1c(F)cn(C2CCCO2)c(=O)n1Cc1ccccc1Cl (centres undefined) | -0.787% (inactive) | –
41 | CCOc1ccc(CCNC(=O)COC(=O)c2ccc(C)c(S(=O)(=O)N3CCOCC3)c2)cc1OCC | -1.47% (inactive) | –
42 | O=c1[nH]c(-c2ccccc2)c(-c2ccccc2)[nH]1 | -8.71% (inactive) | –
43 | COc1cccc(CN(C)CC(=O)NCc2ccccc2Cl)c1OC | -23.4% (inactive) | –
44 | CN(Cc1ccc(F)cc1)C(=O)CN1C(=O)c2ccccc2S1(=O)=O | 6.12% (inactive) | –
45 | CCOC(=O)c1ccccc1N1C(=O)C2Sc3[nH]c(=O)sc3C(/C=C/c3ccccc3)C2C1=O (centres undefined) | – | 18.4 µM (active)
46 | COc1ccc2nc(C)cc(Nc3cccc(C(=O)O)c3)c2c1 | -14% (inactive) | –
47 | O=C1NCC(Nc2ccccc2)C(=O)N1 (centres undefined) | 19% (inactive) | –
48 | COc1cccc(N2CC(NS(=O)(=O)c3cccs3)CC2=O)c1 (centres undefined) | 5.7% (inactive) | –
49 | Cc1nn(CC(=O)N/N=C/c2ccc(F)cc2)c(C)c1[N+](=O)[O-] | 8.62% (inactive) | –
50 | CCOc1cc(NS(=O)(=O)c2ccc(OC)cc2)c(OCC)cc1NC(C)=O | -0.871% (inactive) | –
51 | Cc1nc2nc[nH]n2c(=O)c1NC(=O)c1cccc(OCC(C)C)c1 | -5.85% (inactive) | –
52 | CN(C)C(=O)CCc1ccc2c3c([nH]c2c1)[C@]1(C)[C@@H](C(=O)N2CCOCC2)C[C@H](CC(=O)NCCc2ccccn2)C(=O)N1CC3 | 14.2% (inactive) | –

Row | Structure (SMILES) | activity change, negative = growth inhibition | Potency
53 | CCOCCOC(=O)C1=C(C)N(C)C(=O)NC1c1ccccc1F (centres undefined) | -20.7% (inactive) | –
54 | COc1ccc(S(=O)(=O)NCC(=O)NCc2cc(=O)n(C)c(=O)n2C)cc1F | 2.06% (inactive) | –
55 | CN(c1ccccc1)S(=O)(=O)c1ccc(Cl)c(C(=O)NCCc2c[nH]c3ccccc23)c1 | – | 14.6 µM (active)
56 | Cc1ccccc1N(C(=O)Cc1cccs1)C(C(=O)NC1CCCCC1)c1cn(C)nc1C (centres undefined) | -25.4% (inactive) | –
57 | COc1cc2nc(C#Cc3nc4cc(OC)c(OC)cc4[nH]3)[nH]c2cc1OC | 6.18% (inactive) | –
58 | O=C1N[C@H](Cc2ccccc2)C(=O)N[C@H]1Cc1cn(S(=O)(=O)c2ccccc2)c2ccccc12 | – | 13 µM (active)
59 | O=C1C(=O)N(CCCO)C(c2ccccc2)/C1=C(\O)c1ccc(Br)cc1 (centres undefined) | -18.7% (inactive) | –
60 | COc1ccc(C(=O)Nc2cc(C)ccc2NC(=O)COc2ccccc2)cc1 | 10.8% (inactive) | –
61 | CC(=O)Nc1cccc(NC(=O)CSc2nccn2Cc2ccc(F)cc2)c1 | -29% (inactive) | –
62 | CCCCC(=O)Nc1c2c(nn1-c1ccc([N+](=O)[O-])cc1)CS(=O)(=O)C2 | 1.47% (inactive) | –
63 | Cc1cccc(-n2ncc(C(=O)N3CCN(c4ccc(Cl)cc4)CC3)c2C2CCN(C(=O)OC(C)(C)C)CC2)c1 | – | 14.6 µM (active)
64 | Cc1cc(C)cc(C(=O)NC2C(=O)N3C(C(=O)O)=C(CSc4nnc(C)s4)CSC23)c1 (centres undefined) | -7.95% (inactive) | –
65 | O=C(C(=O)N1CCc2ccccc2C1)c1c[nH]c2ccccc12 | -0.41% (inactive) | –
66 | CN(C)C(CNC(=O)c1ccc(S(=O)(=O)NCc2ccco2)cc1)c1ccccc1 (centres undefined) | -18.1% (inactive) | –
67 | CC1Cc2[nH][nH]c(=O)c2C(C2CC2)O1 (centres undefined) | -8.46% (inactive) | –
68 | O=C(COc1ccc(Br)cc1F)NCC1(N2CCCCC2)CCCCC1 | -7.8% (inactive) | –
69 | CCOC(=O)c1cc2c(=O)n3ccccc3nc2n(CC(C)C)c1=NC(=O)c1c(-c2c(F)cccc2Cl)noc1C | – | 16.4 µM (active) and 8.2 µM (active)
70 | O=C(Nc1ccncc1)c1ccccc1[N+](=O)[O-] | -26.9% (inactive) | –
71 | CC1=NNC(=O)C1Cc1c(Cl)cccc1Cl (centres undefined) | 7.71% (inactive) | –
72 | COCCCn1c(SCC(=O)NC2CCCC2)nnc1-c1ccccc1 | 1.09% (inactive) | –
73 | Cc1ccc(S(=O)(=O)N2CCN(C)CC2)cc1C(=O)NC1CCCCC1 | -7.5% (inactive) | –
74 | COc1ccc(N2C(=O)CS(=O)(=O)C23C(=O)N(Cc2ccc(C)cc2)c2ccccc23)cc1Cl (centres undefined) | -25% (inactive) | –
75 | Cc1ccc(-c2nc(CS(=O)(=O)CC(=O)NCc3ccc4c(c3)OCO4)c(C)o2)cc1 | 2.22% (inactive) | –
76 | O=C(Nc1ccc(Cl)cc1)C1Cc2c(-c3ccc4c(c3)OCO4)ccnc2O1 (centres undefined) | – | 23.1 µM (active)
77 | CC(=O)Nc1ccc(-c2csc(NC(=O)Nc3ccccc3)n2)cc1 | – | 3.66 µM (active)
78 | OCCNc1ncnc2oc(-c3ccco3)c(-c3ccco3)c12 | – | 12.6 µM (active)

Row | Structure (SMILES) | activity change, negative = growth inhibition | Potency
79 | COc1cc(/C=C2\SC(=S)N(Nc3ncc(C(F)(F)F)cc3Cl)C2=O)cc(OC)c1OC | -17.6% (inactive) | –
80 | O=C(/C=C/c1ccccc1[N+](=O)[O-])OCC(=O)N1CCCC1 | -21.3% (inactive) | –
81 | NS(=O)(=O)c1cccc(NC(=O)COC(=O)c2cc([N+](=O)[O-])ccc2N2CCCC2)c1 | -4.21% (inactive) | –
82 | Cc1ccc(NC(=S)NC(=O)c2ccc(-c3ccccc3)cc2)cc1 | – | 6.51 µM (active)
83 | O=C(NCC(=O)N1CCN(c2ccccc2O)CC1)c1ccc2ccccc2c1 | – | 18.4 µM (active)
84 | COc1cccc(/C=N/Nc2ncc(C(F)(F)F)cc2Cl)c1O | – | 4.61 µM (active)
85 | CCc1ccccc1NC(=S)Nc1cc(OC)c(NC(=O)C(C)C)cc1OC | -4.59% (inactive) | –
86 | Nc1nonc1-n1nnc(C(=O)N/N=C/C2CCCCC2)c1-c1ccccc1 | -15% (inactive) | –
87 | COc1ccccc1CNC(=O)COC(=O)CNS(=O)(=O)c1ccc(NC(C)=O)cc1 | 8.96% (inactive) | –
88 | C=C1CCN([C@H](C(=O)NCc2cc(OC)c(OC)c(OC)c2)C(C)C)S(=O)(=O)c2ccccc21 | -1.11% (inactive) | –
89 | COc1ccccc1N1CCN(C(=O)C(=O)N/N=C/c2ccccc2F)CC1 | -7.99% (inactive) | –
90 | Cc1ccc(CNC(=O)C2CCCN2S(=O)(=O)c2ccc3c(c2)C(C)(C)C(=O)N3C)cc1 (centres undefined) | -4.08% (inactive) | –
91 | CCCSc1ncc(Cl)c(C(=O)Nc2c(C(=O)Nc3ccccc3)oc3ccccc23)n1 | -28.7% (inactive) | –
92 | CSc1ncc(C(=O)NCc2ccccc2Cl)c(C(F)(F)F)n1 | -20.8% (inactive) | –
93 | Cc1cc(NC(=O)CSc2nnc(-c3ccco3)n2N)no1 | 8.93% (inactive) | –
94 | CCN(CC)CCCNC(=O)Cn1cnc2sc(C)c(S(=O)(=O)N3CCN(c4ncccn4)CC3)c2c1=O | -1.95% (inactive) | –
95 | O=C(NC1CC(=O)N(c2ccc(F)cc2)C1)C1CCCCC1 (centres undefined) | 8.8% (inactive) | –
96 | CC1CCN(C(=O)c2ccc3c(c2)NC(=O)CN3)CC1 | -90.8% (inactive) | –
97 | Cc1ccc(CNC(=O)CCNS(=O)(=O)c2ccc3c(c2)oc(=O)n3C)cc1 | -3.37% (inactive) | –
98 | O=C(c1cc(=O)c2ccccc2o1)N1CCN(c2ccccc2)CC1 | 0.696% (inactive) | –
99 | COc1ccc(-c2c(NC(=O)c3ccco3)oc3ccc(Cl)cc3c2=O)cc1 | -6.75% (inactive) | –
100 | CCC1CCCCN1C(=O)CSc1nc2c(c(=O)n(C)c(=O)n2C)n1C (centres undefined) | -19.2% (inactive) | –
101 | O=C(CC[C@H]1O[C@@H](n2ccc(=O)[nH]c2=O)[C@H](O)[C@@H]1O)N[C@H](Cc1ccccc1)C(=O)NCCCN1CCCC1=O | 3.41% (inactive) | –
102 | CN(C(=O)CN(CCO)CC(=O)N(C)C(C)(C)Cc1ccccc1)C(C)(C)Cc1ccccc1 | – | inactive and 3.66 µM (active)
103 | COc1ccc(-n2nc3c(c2NC(=O)c2ccc(N4C(=O)CCC4=O)cc2)CSC3)cc1 | 25.1% (inactive) | –
104 | Cc1ccc(C)c(S(=O)(=O)Nc2cc(C)on2)c1 | -2.88% (inactive) | –
